ChEMBL document CHEMBL1961873, “Compounds: GSK PKIS; Assays: Nanosyn kinase panel” (2012)

Tests used:
[1] = biological target: T1, Inhibitor of nuclear factor kappa-B kinase subunit epsilon (Homo sapiens) (UniProt Q14164); conditions: at 1 µM;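 further: reported values are averaged percent inhibition figures against human IKKε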
T1 sequence (whole entry): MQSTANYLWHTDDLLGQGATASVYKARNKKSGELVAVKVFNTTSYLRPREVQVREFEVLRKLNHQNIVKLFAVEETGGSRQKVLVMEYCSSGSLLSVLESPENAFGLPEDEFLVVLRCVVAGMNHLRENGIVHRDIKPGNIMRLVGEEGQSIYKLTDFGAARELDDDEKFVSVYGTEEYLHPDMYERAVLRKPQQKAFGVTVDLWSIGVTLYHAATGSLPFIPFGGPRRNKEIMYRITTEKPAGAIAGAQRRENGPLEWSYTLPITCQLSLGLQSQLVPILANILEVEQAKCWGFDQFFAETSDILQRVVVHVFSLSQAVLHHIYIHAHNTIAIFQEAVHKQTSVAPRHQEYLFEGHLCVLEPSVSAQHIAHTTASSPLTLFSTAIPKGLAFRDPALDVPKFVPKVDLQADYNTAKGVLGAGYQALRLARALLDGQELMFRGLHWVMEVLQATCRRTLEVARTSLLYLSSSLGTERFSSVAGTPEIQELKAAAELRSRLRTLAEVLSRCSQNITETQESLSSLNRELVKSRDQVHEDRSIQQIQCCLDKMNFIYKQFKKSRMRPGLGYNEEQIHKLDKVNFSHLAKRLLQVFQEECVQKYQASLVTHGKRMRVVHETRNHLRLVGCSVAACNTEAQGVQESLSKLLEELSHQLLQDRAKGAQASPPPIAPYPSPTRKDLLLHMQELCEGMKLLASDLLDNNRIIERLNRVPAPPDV

[2] = biological target: T2, Serine/threonine-protein kinase Nek1 (Homo sapiens) (UniProt Q96PY6); conditions: at 0.1 µM
T2 sequence (whole entry): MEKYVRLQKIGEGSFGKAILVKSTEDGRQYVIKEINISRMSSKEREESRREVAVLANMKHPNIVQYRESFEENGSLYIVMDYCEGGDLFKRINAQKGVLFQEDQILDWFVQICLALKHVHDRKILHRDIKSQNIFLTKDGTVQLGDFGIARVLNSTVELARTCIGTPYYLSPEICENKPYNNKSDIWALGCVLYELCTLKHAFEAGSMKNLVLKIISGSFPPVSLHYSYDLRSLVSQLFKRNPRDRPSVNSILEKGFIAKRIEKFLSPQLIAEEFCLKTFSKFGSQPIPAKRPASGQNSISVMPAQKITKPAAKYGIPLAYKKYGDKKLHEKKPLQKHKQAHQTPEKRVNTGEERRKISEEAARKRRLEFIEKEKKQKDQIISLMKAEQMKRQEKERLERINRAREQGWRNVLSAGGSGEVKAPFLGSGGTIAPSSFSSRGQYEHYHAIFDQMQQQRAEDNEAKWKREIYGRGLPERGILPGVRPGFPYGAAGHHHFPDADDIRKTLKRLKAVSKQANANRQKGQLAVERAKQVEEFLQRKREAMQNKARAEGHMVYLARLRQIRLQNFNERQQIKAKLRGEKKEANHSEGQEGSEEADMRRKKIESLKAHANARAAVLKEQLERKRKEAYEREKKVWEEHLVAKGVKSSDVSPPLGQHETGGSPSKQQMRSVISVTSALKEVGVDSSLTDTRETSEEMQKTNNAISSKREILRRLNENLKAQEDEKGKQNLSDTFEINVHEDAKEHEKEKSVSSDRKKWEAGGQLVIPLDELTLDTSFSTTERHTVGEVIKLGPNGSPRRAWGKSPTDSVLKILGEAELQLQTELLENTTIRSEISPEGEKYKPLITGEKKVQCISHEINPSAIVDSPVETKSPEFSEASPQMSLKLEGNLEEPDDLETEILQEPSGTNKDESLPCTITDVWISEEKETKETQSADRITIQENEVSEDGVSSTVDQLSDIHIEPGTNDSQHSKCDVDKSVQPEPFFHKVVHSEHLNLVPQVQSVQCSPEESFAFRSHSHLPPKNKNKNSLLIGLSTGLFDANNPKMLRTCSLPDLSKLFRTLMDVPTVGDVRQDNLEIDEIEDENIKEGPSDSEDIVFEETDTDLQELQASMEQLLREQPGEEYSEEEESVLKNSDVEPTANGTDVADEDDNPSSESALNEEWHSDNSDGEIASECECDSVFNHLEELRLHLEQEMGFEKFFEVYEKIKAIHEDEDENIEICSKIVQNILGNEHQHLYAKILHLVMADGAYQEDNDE

[3] = biological target: T2, Serine/threonine-protein kinase Nek1 (Homo sapiens); conditions: at 1 µM
[4] = biological target: T3, Serine/threonine-protein kinase Nek2 (Homo sapiens) (UniProt P51955); conditions: at 0.1 µM
T3 sequence (whole entry): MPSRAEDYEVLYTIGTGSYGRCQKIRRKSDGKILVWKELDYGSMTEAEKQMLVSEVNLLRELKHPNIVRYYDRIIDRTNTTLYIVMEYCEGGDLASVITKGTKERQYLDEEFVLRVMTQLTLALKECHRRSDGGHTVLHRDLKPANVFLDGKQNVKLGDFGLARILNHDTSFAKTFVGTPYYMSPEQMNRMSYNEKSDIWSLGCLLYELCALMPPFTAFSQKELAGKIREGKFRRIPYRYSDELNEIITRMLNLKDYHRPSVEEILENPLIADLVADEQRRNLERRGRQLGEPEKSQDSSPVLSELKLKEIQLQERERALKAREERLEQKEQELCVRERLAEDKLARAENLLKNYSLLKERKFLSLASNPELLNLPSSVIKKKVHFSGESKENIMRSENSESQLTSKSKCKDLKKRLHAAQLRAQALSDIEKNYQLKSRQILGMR

[5] = biological target: T3, Serine/threonine-protein kinase Nek2 (Homo sapiens); conditions: at 1 µM
[6] = biological target: Serine/threonine-protein kinase Nek6 (Homo sapiens) (UniProt Q9HC98); conditions: at 0.1 µM
[7] = biological target: Serine/threonine-protein kinase Nek6 (Homo sapiens) (UniProt Q9HC98); conditions: at 1 µM
[8] = biological target: Serine/threonine-protein kinase Nek7 (Homo sapiens) (UniProt Q8TDX7); conditions: at 0.1 µM
[9] = biological target: Serine/threonine-protein kinase Nek7 (Homo sapiens) (UniProt Q8TDX7); conditions: at 1 µM
[10] = biological target: T4, Serine/threonine-protein kinase Nek9 (Homo sapiens) (UniProt Q8TD19); conditions: at 0.1 µM;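 further: reported value is the mean percent inhibition of NEK9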
T4 sequence (whole entry): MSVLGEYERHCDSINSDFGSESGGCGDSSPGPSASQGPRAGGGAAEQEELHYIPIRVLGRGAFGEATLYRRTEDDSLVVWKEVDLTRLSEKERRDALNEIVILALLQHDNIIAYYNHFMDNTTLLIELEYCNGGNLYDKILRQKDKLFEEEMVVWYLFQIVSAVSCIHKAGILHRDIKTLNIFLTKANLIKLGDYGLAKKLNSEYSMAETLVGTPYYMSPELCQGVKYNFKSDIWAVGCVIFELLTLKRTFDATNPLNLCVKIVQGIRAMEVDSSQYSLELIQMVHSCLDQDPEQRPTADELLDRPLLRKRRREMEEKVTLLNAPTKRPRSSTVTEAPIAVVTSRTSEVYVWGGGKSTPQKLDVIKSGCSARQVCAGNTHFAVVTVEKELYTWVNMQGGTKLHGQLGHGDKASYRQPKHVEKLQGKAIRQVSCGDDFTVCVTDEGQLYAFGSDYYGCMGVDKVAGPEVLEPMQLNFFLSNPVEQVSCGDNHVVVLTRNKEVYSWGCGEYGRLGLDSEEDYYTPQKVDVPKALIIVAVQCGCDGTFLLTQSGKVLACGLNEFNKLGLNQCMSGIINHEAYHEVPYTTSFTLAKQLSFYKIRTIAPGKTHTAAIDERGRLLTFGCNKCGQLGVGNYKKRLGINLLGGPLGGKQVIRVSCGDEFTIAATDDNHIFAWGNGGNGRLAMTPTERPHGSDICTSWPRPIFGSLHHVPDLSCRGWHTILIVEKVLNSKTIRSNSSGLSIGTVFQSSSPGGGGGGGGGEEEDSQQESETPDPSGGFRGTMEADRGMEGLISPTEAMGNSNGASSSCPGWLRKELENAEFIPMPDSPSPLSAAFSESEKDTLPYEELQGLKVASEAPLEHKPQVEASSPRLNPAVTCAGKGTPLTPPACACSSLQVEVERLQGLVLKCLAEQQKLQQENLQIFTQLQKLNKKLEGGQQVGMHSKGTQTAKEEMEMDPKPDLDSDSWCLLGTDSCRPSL

Serine/threonine-protein kinase Nek6 (Homo sapiens), sequence (Q9HC98 whole entry): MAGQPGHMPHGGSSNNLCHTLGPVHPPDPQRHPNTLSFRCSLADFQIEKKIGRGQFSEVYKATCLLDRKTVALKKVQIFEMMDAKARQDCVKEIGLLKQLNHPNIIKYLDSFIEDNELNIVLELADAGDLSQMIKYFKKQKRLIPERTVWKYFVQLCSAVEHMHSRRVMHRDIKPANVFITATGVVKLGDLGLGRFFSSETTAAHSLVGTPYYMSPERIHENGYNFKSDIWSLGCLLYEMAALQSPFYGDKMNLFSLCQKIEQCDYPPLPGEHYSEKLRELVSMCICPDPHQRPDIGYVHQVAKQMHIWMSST
Serine/threonine-protein kinase Nek7 (Homo sapiens), sequence (Q8TDX7 whole entry, looked up): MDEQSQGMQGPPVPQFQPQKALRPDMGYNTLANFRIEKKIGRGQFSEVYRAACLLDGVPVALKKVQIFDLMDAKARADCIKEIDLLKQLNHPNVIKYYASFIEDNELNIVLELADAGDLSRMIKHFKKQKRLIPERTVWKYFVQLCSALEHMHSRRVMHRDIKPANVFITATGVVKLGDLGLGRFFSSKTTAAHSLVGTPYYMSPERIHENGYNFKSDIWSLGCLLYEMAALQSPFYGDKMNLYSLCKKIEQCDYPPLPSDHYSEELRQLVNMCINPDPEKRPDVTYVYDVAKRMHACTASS

SMILES | inhibition [1] [%] | inhibition [2] [%] | inhibition [3] [%] | inhibition [4] [%] | inhibition [5] [%] | inhibition [6] [%] | inhibition [7] [%] | inhibition [8] [%] | inhibition [9] [%] | inhibition [10] [%]
COc1ccc2cc(-c3c(-c4ccncc4)nc(-c4ccc(S(C)(=O)=O)cc4C)n3C)ccc2c1 | 7.25 | 3.37 | 4.4 | 5.82 | 4.5 | 0.49 | 4.51 | 5.77 | 4.57 | 6.52
NC(=O)c1cc(-c2ccc(F)cc2)cc(-c2ccncc2)c1N | 3.16 | 1.62 | 1.03 | 4.7 | 3.75 | 4.68 | 6.66 | 6.78 | 4.73 | 7.94
COc1cc(Nc2ncc3c(C)nc(-c4cccc(Oc5ccccc5)c4)n3n2)cc(OC)c1OC | 21.3 | 2.64 | 11.3 | 7.11 | 31.6 | 2.7 | -0.99 | 4.1 | 1.98 | 29
O=C(Nc1n[nH]c2cc(-c3cc(F)ccc3F)ccc12)C1CC1 | 6.78 | 1.23 | 0.65 | 3.53 | 2.03 | 1.92 | -0.92 | 6.28 | 3.5 | 11.6
CCS(=O)(=O)c1ccc(OC)c(Nc2ncc(-c3cccc(-c4ccccc4F)c3)o2)c1 | 0.08 | 1.03 | 1.67 | 0.99 | -0.68 | 1.36 | -2.09 | 1.63 | -0.61 | -0.87
Cc1ccc(C(=O)NC2CCC2)cc1-c1ccc(C(=O)NCC2CC2)cc1 | 2.96 | 0.93 | 3.06 | 4.6 | 3.71 | -0.33 | 1.33 | 3.14 | 2.04 | 4.75
C/C(Nc1ccc(S(N)(=O)=O)cc1)=C1/C(=O)Nc2ccccc21 | 2.23 | -0.12 | 0.52 | -0.14 | 0.19 | -4.26 | -0.83 | – | -0.23 | 2.83
C[C@@H](Oc1cc(-n2cnc3ccc(OC4CCN(C)CC4)cc32)sc1C(N)=O)c1ccccc1Cl | 6.16 | 9.13 | 38.1 | 10.1 | 39.5 | -0.34 | 2.21 | 3.24 | 8.62 | 62
